# Data from article PMC7862700, “An all-to-all approach to the identification of sequence-specific readers for epigenetic DNA modifications on cytosine”.
# How the values were obtained:
# Assay in all cases: DAPPL (digital affinity profiling via proximity ligation, sequencing); 10 mM Tris-HCl pH 7.5, 50 mM NaCl, 1 mM DTT, 4% glycerol, room temperature, 30 min; GST-TFs on glutathione beads, 16-mer random dsDNA library, 0.1% formaldehyde crosslink after washing; high values mean tight binding
# Conditions in all cases: protein: recombinant; tags: N-terminal GST; dsDNA, one strand shown
# FLI1 = biological target: T1, FLI1 (Homo sapiens, UniProt Q01543 1-452)
# T1 sequence: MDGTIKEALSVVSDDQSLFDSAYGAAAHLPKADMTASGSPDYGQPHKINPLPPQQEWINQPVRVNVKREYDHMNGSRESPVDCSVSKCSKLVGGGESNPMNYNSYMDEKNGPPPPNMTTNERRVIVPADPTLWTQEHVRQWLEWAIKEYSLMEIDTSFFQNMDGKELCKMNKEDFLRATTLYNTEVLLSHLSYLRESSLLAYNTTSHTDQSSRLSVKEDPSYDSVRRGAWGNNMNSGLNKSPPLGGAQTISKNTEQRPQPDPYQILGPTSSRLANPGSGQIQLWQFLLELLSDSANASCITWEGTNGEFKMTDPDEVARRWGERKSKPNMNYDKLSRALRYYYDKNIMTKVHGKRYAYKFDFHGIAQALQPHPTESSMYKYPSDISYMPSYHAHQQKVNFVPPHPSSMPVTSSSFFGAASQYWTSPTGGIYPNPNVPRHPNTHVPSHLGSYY
# In short: (§1)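 The binding signal reported is, for every hexamer, its read frequency for a factor over its read frequency for the tag-only sample. Reads came from pools of yeast-expressed, GST-fused human transcription factors on glutathione beads, barcoded with DNA and mixed with that sample, which were incubated with 200 nmole of a random double-stranded 16-mer DNA library in Tris/NaCl/DTT/glycerol buffer at room temperature for 30 min. After washing, the pools were crosslinked with 0.1% formaldehyde, proximity-ligated with BsaI/T4 ligase for 1 h at 37 °C, PCR-amplified and sequenced on an Illumina NextSeq500.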
# ELK1 = biological target: T2, ELK1 (Homo sapiens, UniProt P19419 1-428)
# T2 sequence: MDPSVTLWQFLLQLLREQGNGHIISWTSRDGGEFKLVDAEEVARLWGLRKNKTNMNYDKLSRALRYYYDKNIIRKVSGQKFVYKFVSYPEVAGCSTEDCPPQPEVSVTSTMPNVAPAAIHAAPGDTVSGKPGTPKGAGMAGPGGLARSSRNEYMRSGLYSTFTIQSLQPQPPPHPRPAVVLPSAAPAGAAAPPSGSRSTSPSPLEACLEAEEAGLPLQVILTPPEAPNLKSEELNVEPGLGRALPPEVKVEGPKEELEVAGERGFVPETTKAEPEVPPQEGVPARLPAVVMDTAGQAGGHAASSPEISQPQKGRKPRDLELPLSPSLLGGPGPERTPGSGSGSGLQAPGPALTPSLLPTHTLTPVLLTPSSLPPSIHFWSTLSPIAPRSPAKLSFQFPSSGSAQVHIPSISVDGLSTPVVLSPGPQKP
# In short: as §1
# GABPA = biological target: T3, GABPA (Homo sapiens, UniProt Q06546 1-454)
# T3 sequence: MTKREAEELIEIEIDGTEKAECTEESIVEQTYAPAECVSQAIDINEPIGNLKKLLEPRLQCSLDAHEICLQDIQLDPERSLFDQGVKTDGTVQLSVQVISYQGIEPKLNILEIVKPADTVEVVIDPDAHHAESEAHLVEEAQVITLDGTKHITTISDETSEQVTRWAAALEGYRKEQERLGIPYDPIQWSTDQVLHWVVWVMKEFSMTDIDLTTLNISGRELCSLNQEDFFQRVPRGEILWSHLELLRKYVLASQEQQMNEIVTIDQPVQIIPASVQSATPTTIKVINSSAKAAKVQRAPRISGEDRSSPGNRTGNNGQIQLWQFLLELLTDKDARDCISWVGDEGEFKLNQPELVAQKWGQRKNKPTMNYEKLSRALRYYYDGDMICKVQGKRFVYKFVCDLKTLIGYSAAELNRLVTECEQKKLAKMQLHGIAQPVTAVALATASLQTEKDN
# In short: as §1
# ERG = biological target: T4, ERG (Homo sapiens, UniProt P11308 1-479)
# T4 sequence: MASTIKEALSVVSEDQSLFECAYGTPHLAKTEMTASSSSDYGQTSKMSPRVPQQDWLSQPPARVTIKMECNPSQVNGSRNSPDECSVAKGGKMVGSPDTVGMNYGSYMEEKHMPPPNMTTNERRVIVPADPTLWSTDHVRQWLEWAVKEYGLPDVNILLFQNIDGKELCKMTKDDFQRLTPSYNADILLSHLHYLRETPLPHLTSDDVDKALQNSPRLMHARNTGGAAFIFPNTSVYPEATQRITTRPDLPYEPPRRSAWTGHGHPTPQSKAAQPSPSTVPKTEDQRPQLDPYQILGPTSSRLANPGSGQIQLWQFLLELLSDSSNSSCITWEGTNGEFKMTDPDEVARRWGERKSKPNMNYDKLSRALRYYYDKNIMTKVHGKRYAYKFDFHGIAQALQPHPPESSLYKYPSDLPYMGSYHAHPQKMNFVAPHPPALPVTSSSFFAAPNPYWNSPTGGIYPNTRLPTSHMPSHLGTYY
# In short: as §1
# ELF1 = ELF1 (Homo sapiens, UniProt P32519 1-619)
# Chain of ELF1 (P32519 whole entry): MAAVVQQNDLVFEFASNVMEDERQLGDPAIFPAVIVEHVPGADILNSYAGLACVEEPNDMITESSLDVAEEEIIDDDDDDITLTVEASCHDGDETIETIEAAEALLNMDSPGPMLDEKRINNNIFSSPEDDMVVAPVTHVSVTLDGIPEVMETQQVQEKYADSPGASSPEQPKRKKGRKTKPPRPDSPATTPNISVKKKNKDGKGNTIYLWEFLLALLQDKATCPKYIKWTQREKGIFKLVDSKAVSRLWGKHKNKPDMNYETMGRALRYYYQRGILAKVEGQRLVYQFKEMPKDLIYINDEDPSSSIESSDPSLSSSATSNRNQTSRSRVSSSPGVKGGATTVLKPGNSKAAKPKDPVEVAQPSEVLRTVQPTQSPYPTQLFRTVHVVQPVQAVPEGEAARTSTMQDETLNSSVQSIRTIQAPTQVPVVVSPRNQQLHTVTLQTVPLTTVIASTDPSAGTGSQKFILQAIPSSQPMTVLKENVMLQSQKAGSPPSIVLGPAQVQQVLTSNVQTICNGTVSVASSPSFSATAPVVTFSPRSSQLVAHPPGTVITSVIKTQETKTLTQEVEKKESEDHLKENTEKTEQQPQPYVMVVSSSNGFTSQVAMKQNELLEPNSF
# In short: as §1
# EHF = biological target: T5, EHF (Homo sapiens, UniProt Q9NZC4 1-300)
# T5 sequence: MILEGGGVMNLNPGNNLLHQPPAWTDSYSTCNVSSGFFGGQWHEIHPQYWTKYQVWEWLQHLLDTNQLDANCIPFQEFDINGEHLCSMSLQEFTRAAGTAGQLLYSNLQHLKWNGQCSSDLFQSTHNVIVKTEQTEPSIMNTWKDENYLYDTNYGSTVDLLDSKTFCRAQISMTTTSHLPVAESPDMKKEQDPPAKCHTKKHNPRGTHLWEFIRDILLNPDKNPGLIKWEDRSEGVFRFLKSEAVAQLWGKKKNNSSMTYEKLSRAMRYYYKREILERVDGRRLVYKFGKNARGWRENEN
# In short: as §1
# SPI1 = SPI1 (Homo sapiens, UniProt P17947 1-270)
# In short: as §1
# SPIB = SPIB (Homo sapiens, UniProt Q01892 1-262)
# Chain of SPIB (Q01892 whole entry): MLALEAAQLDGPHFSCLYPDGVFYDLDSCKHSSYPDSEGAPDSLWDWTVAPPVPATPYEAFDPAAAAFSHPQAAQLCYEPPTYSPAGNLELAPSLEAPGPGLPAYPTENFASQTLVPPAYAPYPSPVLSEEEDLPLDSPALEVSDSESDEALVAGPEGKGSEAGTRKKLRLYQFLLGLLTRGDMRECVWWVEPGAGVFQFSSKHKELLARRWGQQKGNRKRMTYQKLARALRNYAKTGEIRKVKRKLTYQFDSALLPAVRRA
# In short: as §1
# ELK3 = biological target: T6, ELK3 (Homo sapiens, UniProt P41970 1-407)
# T6 sequence: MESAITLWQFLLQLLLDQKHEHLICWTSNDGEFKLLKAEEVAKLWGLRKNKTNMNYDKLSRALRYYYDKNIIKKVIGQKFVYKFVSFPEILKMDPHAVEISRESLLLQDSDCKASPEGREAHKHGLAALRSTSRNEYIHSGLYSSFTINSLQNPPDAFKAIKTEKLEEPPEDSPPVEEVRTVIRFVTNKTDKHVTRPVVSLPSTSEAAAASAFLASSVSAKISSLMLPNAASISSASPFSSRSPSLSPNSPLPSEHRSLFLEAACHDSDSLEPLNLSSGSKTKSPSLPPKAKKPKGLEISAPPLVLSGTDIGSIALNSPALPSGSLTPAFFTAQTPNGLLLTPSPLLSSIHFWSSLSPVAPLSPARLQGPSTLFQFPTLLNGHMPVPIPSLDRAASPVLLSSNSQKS
# In short: as §1
sequence,measurement,setting,value
AACGAC,binding signal,FLI1,"1.14 fold enrichment (6-mer frequency, TF over GST control)"
same,binding signal,ELK1,"1.19 fold enrichment (6-mer frequency, TF over GST control)"
same,binding signal,GABPA,"1.18 fold enrichment (6-mer frequency, TF over GST control)"
same,binding signal,ERG,"1.14 fold enrichment (6-mer frequency, TF over GST control)"
same,binding signal,ELF1,"1.09 fold enrichment (6-mer frequency, TF over GST control)"
same,binding signal,EHF,"1.1 fold enrichment (6-mer frequency, TF over GST control)"
same,binding signal,SPI1,"1.12 fold enrichment (6-mer frequency, TF over GST control)"
same,binding signal,SPIB,"1.04 fold enrichment (6-mer frequency, TF over GST control)"
same,binding signal,ELK3,"1.06 fold enrichment (6-mer frequency, TF over GST control)"
